# BoNT F protease: BoNT F light chain protease inhibition | AID 588497 | Multiplex microsphere protease cleavage assay, flow cytometry | 360,000 tested, 0.22% active | inhibition, % at 10 µM; in the data active = inhibition above about 35%, passing the limit was not always enough; inconclusive = no clear call, values can overlap the other calls
# GDH-TPI inh: inhibits GDH-TPI coupling enzymes, artifact for Mtb FBA screen | 360,000 tested, 1.2% active | GDH-TPI coupled enzyme counterscreen, NADH absorbance | inhibition, % at 4.8 µM; in the data active = inhibition above about 30%
# Autofluor counter: compound fluorescence in toxin protease inhibitor counterscreen | compound autofluorescence counterscreen, microsphere flow cytometry; stronger effect = higher value | fluorescence intensity (test concentration not listed) | 360,000 tested, 3.1% active | AID 624483; in the data active = fluorescence intensity above about 16000; inconclusive = no clear call, values can overlap the other calls
# Mtb FBA inh: inhibits M. tuberculosis FBA enzyme; P9WQA3; purified M. tuberculosis FBA, fluorescence read-out; inhibition, % at 1 µM; 360,000 tested, 2.3% active; in the data active = inhibition above about 27%
# BoNT A protease: blocks Botulinum neurotoxin A light chain protease. multiplex microsphere protease substrate cleavage, flow cytometry. inhibition, % at 10 µM. 360,000 tested, 0.17% active
# Anthrax LF prot: inhibitors of Bacillus anthracis lethal factor protease | P15917 | multiplex microsphere protease cleavage assay, LF | inhibition, % at 10 µM | 360,000 tested, 0.12% active | AID 588501
# Target sequence (P15917 whole entry, looked up): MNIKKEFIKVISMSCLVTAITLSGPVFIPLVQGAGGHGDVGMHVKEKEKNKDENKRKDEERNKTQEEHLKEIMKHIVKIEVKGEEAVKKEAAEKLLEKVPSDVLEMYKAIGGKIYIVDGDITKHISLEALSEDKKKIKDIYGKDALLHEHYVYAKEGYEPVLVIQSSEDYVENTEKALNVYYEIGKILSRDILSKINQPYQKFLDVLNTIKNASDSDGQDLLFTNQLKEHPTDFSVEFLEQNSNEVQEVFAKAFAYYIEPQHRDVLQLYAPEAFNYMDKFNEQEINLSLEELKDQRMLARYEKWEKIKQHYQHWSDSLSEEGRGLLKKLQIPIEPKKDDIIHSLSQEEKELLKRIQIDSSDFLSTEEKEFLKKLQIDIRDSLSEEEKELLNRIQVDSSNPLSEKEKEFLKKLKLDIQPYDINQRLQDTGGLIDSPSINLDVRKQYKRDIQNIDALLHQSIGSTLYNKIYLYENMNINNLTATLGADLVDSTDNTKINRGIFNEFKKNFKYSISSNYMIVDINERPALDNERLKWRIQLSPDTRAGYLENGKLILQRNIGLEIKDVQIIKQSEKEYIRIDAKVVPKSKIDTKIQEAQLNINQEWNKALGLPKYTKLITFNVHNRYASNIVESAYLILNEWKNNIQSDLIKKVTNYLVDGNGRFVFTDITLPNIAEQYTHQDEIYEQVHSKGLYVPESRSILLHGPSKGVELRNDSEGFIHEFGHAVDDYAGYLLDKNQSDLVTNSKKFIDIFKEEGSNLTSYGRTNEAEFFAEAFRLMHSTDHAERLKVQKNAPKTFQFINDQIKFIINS
# Hits are given with their value; . = inactive; ? = inconclusive; / = no result given; + = active, no number. A selection: hits, their analogues and other compounds. The true share with any hit is near 6.7%. Cut-off read from the data, not from the text of the source, unless noted: active = inhibition above about 30%; inconclusive = no clear call, values can overlap the other calls; inactive = below that.
SMILES,BoNT F protease,GDH-TPI inh,Autofluor counter,Mtb FBA inh,BoNT A protease,Anthrax LF prot
Cc1ccc(C23CC4CC(CC(NC(=O)NN)(C4)C2)C3)cc1,.,.,.,.,.,.
CCOC(=O)c1cccnc1SCC(=O)NCc1ccccc1,.,.,19817,.,.,.
Cc1ccc(-c2nn3c(C)nnc3s2)cc1N,.,.,.,.,.,.
COc1ccc(OCC(=O)NNC(=O)CCc2ccccc2)cc1,.,.,.,.,.,.
CCC(=O)Nc1cc(SCCO)cc([N+](=O)[O-])c1,.,.,16916,.,.,.
Cc1ccccc1/C(N)=N/OC(=O)N1c2ccccc2Sc2ccccc21,.,.,23999,.,.,.
COCCCN1CN(S(=O)(=O)c2ccc(Cl)cc2)c2nc3ccccc3nc21,.,.,.,.,.,.
CCn1ncc(C2=NOC(C(=O)Nc3cc(OC)c(Cl)cc3OC)C2)c1C (stereo not drawn),.,.,18923,.,.,.
COc1cccc(NC(=O)COC(=O)c2c3c(nc4ccccc24)CCC(C)C3)c1 (stereo not drawn),.,.,19387,.,.,.
Cn1c(=O)cc(OCCCC(=O)NCCN2CCN(c3ccccc3F)CC2)c2ccccc21,.,.,.,.,.,.
CCSc1nc2c(c(=O)[nH]c(=O)n2C)n1CC(O)COc1ccccc1C (stereo not drawn),.,.,20886,.,.,.
CCOCCCNC(=O)c1c[nH]c2cc(OC)ccc2c1=O,.,.,.,.,.,.
O=C1C2CC=CCC2C(=O)N1c1ccc(OCC(O)Cn2nnc3ccccc32)cc1 (stereo not drawn),.,.,25583,.,.,.
CC(C)CNC(=S)NNC(=O)c1ccco1,.,.,22008,.,.,.
COc1cccc(/C=N/n2c(N)nc3ccccc32)c1OC,.,.,.,.,.,.
COc1ccc(C2=NN(c3ccc(C(=O)O)cc3)C(c3ccc(OC)c(OC)c3)C2)cc1 (stereo not drawn),.,35,.,+,.,.
O=C(N/N=C/c1c(O)n(CCc2ccccc2)c(=O)[nH]c1=O)c1ccccc1O,.,.,.,.,.,.
O=C1CC(c2ccccc2)CC2=C1CN(C1CCCCC1)CN2 (stereo not drawn),.,.,23766,.,.,.
COCCNC(=O)Cn1nc(-c2ccccc2OC)ccc1=O,.,.,22415,.,.,.
CC(=O)Nc1ccc(Nc2nc(-c3sc(C)nc3C)cs2)cc1,.,.,.,.,.,.
COC(=O)c1nn(-c2ccc3c(c2)CCN3C(C)=O)cc1O,.,.,.,195.1,.,.
O=S(=O)(Nc1ncccn1)c1ccc(NC(=S)Nc2ccccc2Cl)cc1,.,.,.,.,.,.
COc1ccc2nc(C)cc(NCCN3CCOCC3)c2c1,.,.,.,.,.,.
COc1ccc(Cl)cc1C(=O)NCCN1CCOCC1,/,.,/,.,/,/
N#Cc1cccc(NC(=O)COC(=O)CCc2ccc(S(=O)(=O)N3CCOCC3)cc2)c1,.,.,.,.,.,.
SMILES,BoNT F protease,GDH-TPI inh,Autofluor counter,Mtb FBA inh,BoNT A protease,Anthrax LF prot
Cc1ccc(OCC(=O)NNC(=O)CSc2ncc(C#N)c(N)n2)cc1,.,.,.,.,.,.
COc1ccc(/C=C\C(=O)NCc2ccc3c(c2)cc(C)n3C)cc1OC,.,.,.,.,61.8,.
COc1cc(OC)nc(Nc2nc(C(C)N)cs2)n1 (stereo not drawn),.,.,.,.,.,.
CCc1ccc(NC(=S)N(CCC(C)C)C2CCN(C(C)=O)CC2)cc1,.,.,.,.,.,.
O=C(CN1C(=O)c2ccccc2S1(=O)=O)NCc1cccnc1,.,.,.,.,.,.
COc1ccc(OC)c2c1sc(=NC(=O)c1ccco1)n2C,.,33.6,.,.,.,.
CC(=O)C[C@@H](O)CC(=O)[C@@H]1OC(=O)CCCCC/C=C/Cc2ccccc21,.,.,.,.,.,.
Nc1nc(Br)c2c(F)cccc2c1-c1ccccc1,.,.,21859,.,.,.
CCOC(=O)CCC(=O)NCc1ccc2c(c1)cc(C)n2C,.,.,18146,.,.,.
COc1ccccc1N1CCN(C(=O)N2CCOCC2)CC1,.,.,23262,.,.,.
Cc1ccc(-c2c(C#N)c(N)n(-c3ccc(C)cc3)c(=O)c2C#N)cc1,.,40,.,.,.,.
Cc1ccc(/C=C2\SC(=S)N(CCCC(=O)Nc3ccc(O)cc3)C2=O)cc1,.,.,.,.,.,.
Cc1ccc(NC(=O)C(=O)NCc2ccc(/C=C(/C#N)C(=O)NCc3cccnc3)o2)cc1,.,32.1,.,.,.,.
Cc1cc2c(C)cc(=O)oc2c2c1NCCC2,.,.,25354,+,.,.
CC(C)c1c(C(=O)N/N=C/c2ccco2)nnn1-c1nonc1N,.,.,.,.,.,.
C/C(N)=C(/C#N)C(=O)COC(=O)c1ccccc1O,.,.,.,.,.,.
COC(=O)c1ccccc1NC(=O)Oc1ccc(F)cc1,.,.,16560,.,.,.
CC(=O)c1cc2c(C)cc(=O)oc2cc1O,.,.,.,.,.,.
COCc1c(C(=O)N2CCN(c3ncccn3)CC2)oc2ccccc12,.,.,.,.,.,.
CC1CCN(C(=S)NC(=O)c2ccc(F)cc2)CC1,.,.,.,.,.,.
CC(C)(C)C(=O)N1CCN(c2ccc([N+](=O)[O-])cc2Cl)CC1,.,.,.,.,.,.
CN(CC(=O)Nc1ccc(F)cc1)CC(=O)Nc1ccc(F)c(F)c1F,.,.,.,.,.,.
CCc1cc2ccc(C)cc2nc1SCC(=O)Nc1cc(C)on1,.,.,.,.,.,.
COn1c(-c2ccccc2)c(C=O)c2ccccc21,?,.,37117,.,.,.
Cc1cccc2cc3ccccc3nc12,?,.,.,.,.,.
SMILES,BoNT F protease,GDH-TPI inh,Autofluor counter,Mtb FBA inh,BoNT A protease,Anthrax LF prot
CCCS(=O)(=O)NC(=O)C1(C)CCCN(C(=O)/C=C/c2ccccc2)C1 (stereo not drawn),.,.,.,.,.,.
CCOC(=O)CNC(=O)Cn1cnc2c(nnn2-c2ccc(C)cc2)c1=O,.,.,18628,.,.,.
CN(C)CC(=O)c1ccc(-c2ccccc2)cc1,.,.,20222,.,.,.
COC(=O)c1ccc2c(=O)n(CCCCCC(=O)N3CCN(c4ccccc4)CC3)c(=O)[nH]c2c1,.,.,.,.,.,.
COc1ccc(/C=C2\SC(N)=NC2=O)cc1Br,.,31,.,.,.,.
NC(=O)CSc1nnc2n(N)c(=O)c3ccccc3n12,.,.,.,.,.,.
CC(=O)Oc1ccc2c(c1)Oc1cc(OC(C)=O)ccc1C21OC(=O)c2ccccc21,.,.,17180,.,.,.
Cc1ccc(NC(=O)c2nc3nccc(C)n3n2)cc1S(=O)(=O)N1CCCCC1,.,.,.,.,.,.
Clc1ccc(CN2C3=NCCN3c3ccccc32)cc1,.,.,.,.,.,.
Cc1ccc(-n2c(=O)cc(NCc3cccnc3)[nH]c2=O)cc1,.,.,21543,.,.,.
Cc1cc(/C=C2\SC(=S)N(Cc3ccco3)C2=O)c(C)n1-c1cccnc1,.,.,.,.,.,.
CCOC(=O)/C=c1\s/c(=C\c2c(OC)ccc3ccccc23)c(=O)n1CC(=O)NCC1CCCO1 (stereo not drawn),.,38,16857,.,.,.

# Screening results: PubChem BioAssay, several laboratories
